Assay outcomes (PubChem)
ClpP mod: qHTS Assay for Activators of ClpP; Potency, µM (series often up to 57.5 µM), for the others: top-dose activity change, negative = active; hit rate 1.9% among 340,000; ATP-dependent Clp protease proteolytic subunit (Bacillus subtilis (strain 168)), P80244; purified B. subtilis ClpP, FRET peptide cleavage, 20 min; active = well fitted falling curve with a large enough effect; inconclusive = small, poorly fitted or top-dose-only effect; inactive = no such curve, though single readings can be large or run the other way; note: potency is the fitted concentration of half-maximal effect; the source files actives as falling curves though it sought activators and does not explain the sign; nearly all actives have a fitted effect of over 65% in size
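FRET quenching reversal measured ClpP activation: 10 microg/mL B. subtilis ClpP at pH 8 with the FRET-FV decapeptide, read at 430 nm after 320 nm excitation. The 20-min minus 0-min signal was scaled between DMSO/no-enzyme wells and ADEP (5.8 microM final).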
uPA generation: blocks generation of uPA at the cell surface; cell surface uPA generation assay, qHTS; AID 540303; Potency, µM (titrated, usually from 38.3 µM), without a hit: top-dose activity change, negative = inhibition, hits mostly inhibitors; hit rate 0.31% among 330,000; active = well fitted inhibition curve with a large enough effect; inconclusive = small, poorly fitted or top-dose-only effect; inactive = no such curve, though single readings can be large or run the other way; tested in mouse RAW 264.7 cells; note: potency is the fitted concentration of half-maximal effect; % is set by controls: 0 for no effect and ±100 for the full control effect; nearly all actives have a fitted effect of over 55% in size
TCR activator: activators of T cell receptors. Potency, µM (series often up to 9.22 µM), for the others: at the highest dose activation of IL-2 secretion, most hits filed as activators. 330,000 tested, under 10 active. primary human leukocytes, anti-CD3, IL-2 HTRF, 48 h; note: % of control where 0% means no effect
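48 hr co-incubation of compounds, a-CD3 beads and primary human leukocytes; IL-2 quantified homogeneously by HTRF with anti-IL-2 K and d2 conjugates.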
Sfp inh: blocks B. subtilis Sfp PPTase activity | AID 1490 | hit rate 3.5% among 310,000 | Potency, µM, for inactives: largest response in the series, negative = inhibition, hits mostly inhibitors | Q9F4F7 | Biochemical Sfp PPTase activity, qHTS;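 note: the enzyme is Sfp with the accession as filed and its product quenches rhodamine fluorescence; potency is the fitted concentration of half-maximal effect; 0% = enzyme reaction without inhibitor and -100% = no enzyme wells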
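Fluorescence-quenching assay: 15 nM Sfp-PPTase preincubated 15 min at room temperature with compound, then 5 uM rhodamine-CoA and 12.5 uM BHQ-2-labelled YbbR peptide added. Fluorescence (ex 525/em 598 nm) read at start and after 30 min; difference gives rate.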
Active calls of the source: *; ? = inconclusive; nt = no result given; ! = a repeat was not active; [ ] = another dose, or the depositor's remark. An excerpt weighted towards active compounds, which were near 4.2% of everything screened. Unless noted, calls come from the whole dose curve; as a rule, active = well fitted curve in the direction sought with a large enough effect; inconclusive = small, poorly fitted or top-dose-only effect, or another doubt; inactive = no such curve, though single readings can be large; an effect the other way counts as inactive or inconclusive.

SMILES	ClpP mod	uPA generation	TCR activator	Sfp inh
c1ccc(-c2cc3c(N4CCCC4)ncnc3s2)cc1	nt	-9%	-3%	-10%
Cc1nnc2sc(SCC(=O)Nc3ccc(Br)cc3)nn2c1=O	25µM*	-12%	4%	15%
COc1ccc(-c2cc(-c3ccccc3)c(C#N)c(SCC(=O)O)n2)cc1	nt	9%	-12%	nt
COc1cc([N+](=O)[O-])ccc1-c1ccc(C(=O)Nc2ccc(NC(C)=O)cc2)o1	1%	2%	1%	10µM*
Nc1nc(O)c2ncn([C@H]3CC[C@@H](CO)O3)c2n1	nt	nt	nt	23%
CCOc1ccccc1CNC(=O)CCCn1nc(C)c2sc3ccccc3c2c1=O	-7%	nt	nt	nt
COc1ccc(-c2nnc(SCC(=O)N3CCCC3=O)n2N)cc1OC	1%	-2%	-1%	nt
O=[N+]([O-])c1ccccc1/C=N/n1c(C2CCCCC2)n[nH]c1=S	-4%	1%	0%[46.1 µM]	50µM*
CCc1nn(C(C)C(=O)NC(C)CCc2ccco2)c(=O)c2cc3occc3n12 (centres undefined)	1%	-1%	-2%	79µM*
COc1ccc(C2=CC(=O)CC(c3ccc(OC)cc3)C2)cc1 (centres undefined)	nt	1%	-1%	-1%
CC(=O)c1ccc(OC2C=CC(C#Cc3ccc(Br)cc3)OC2CO)cc1 (centres undefined)	nt	nt	nt	5%
CS(=O)(=O)N1CCN(Cc2ccccc2C(F)(F)F)CC1	-2%	1%	-4%	11%
Cc1nnc(Sc2cc(NCCCO)c([N+](=O)[O-])c3nonc23)s1	nt	-3%	-13%	3.2µM*
CC(=O)Nc1ccc(-c2csc(N/N=C(/C)c3ccccc3)n2)cc1	nt	3%	0%	40µM*
Cc1ccc2[nH]c3c(NCCN4CCOCC4)ncnc3c2c1	1%	-11%	-1%	6%
O=c1[nH]c(-c2ccccn2)nc2ccccc12	-19%	-16%	-23%	79µM*
O=[N+]([O-])c1cnc(Sc2ccncn2)s1	-3%	2.8µM*	6%	?
O=C(NC1CCCc2ccccc21)c1ccccc1 (centres undefined)	-3%	-1%	16%[46.1 µM]	-6%
Nc1c(C(=O)O)sc2nc(-c3ccccc3)c3c(c12)CCCC3	3%	-3%	-8%[46.1 µM]	35µM*
CC[C@H](C)[C@H](NC(=O)[C@H](CC(=O)O)NC(=O)[C@H](CC(C)C)NC(=O)[C@H](Cc1cnc[nH]1)NC(=O)[C@H](C)NC(=O)[C@H](Cc1ccccc1)NC(=O)[C@H](Cc1ccc(O)cc1)NC(=O)[C@@H](NC(=O)[C@H](C)NC(=O)[C@H](CCC(=O)O)NC(=O)[C@H](CCCCN)NC(=O)[C@H](CC(=O)O)NC(=O)[C@H](CCSC)NC(=O)[C@H](CC(C)C)NC(C)=O)C(C)C)C(=O)N[C@H](C(=O)N[C@@H](Cc1c[nH]c2ccccc12)C(=O)O)[C@@H](C)CC	nt	nt	nt	1%
CCCCn1nnnc1C1(C)CCC(=O)N1CCCN1CCOCC1 (centres undefined)	0%	nt	nt	nt
c1ccc2[nH]c(NCCCN3CCOCC3)nc2c1	1%	-1%	1%	7%
O=C(O)C1C2CCC(O2)C1C(=O)Nc1ccc(F)c(Cl)c1 (centres undefined)	-1%	?	-4%	5%
Cc1ccc(N2NC(=O)/C(=C/c3ccc(-c4ccc(Cl)c(C(=O)O)c4)o3)C2=O)cc1C	-3%	10%	4%	11%
CC(Oc1ccccc1)C(=O)Nc1cccc(-c2nc3ccccc3[nH]2)c1 (centres undefined)	35µM*	1%	2%	2%
SMILES	ClpP mod	uPA generation	TCR activator	Sfp inh
CCC(C)c1ccc2oc(-c3ccc(NC(=O)Cn4cnc5c(=O)n(C)c(=O)n(C)c54)cc3)nc2c1 (centres undefined)	11µM*	4%	nt	9%
CNC1C(OC2C(O[C@@H]3C(O)C(O)[C@@H](N=C(N)N)C(O)C3N=C(N)N)OC(C)[C@@]2(O)CO)OC(CO)C(O)C1O (some centres undefined)	nt	nt	nt	10%
CCCCCCCCCCCCC(=O)N1CCCC[C@H]1CNC(=O)[C@@H](N)CCCCN	nt	nt	nt	50µM*
O=C(c1ccccc1)N1CCN(c2ccc([N+](=O)[O-])cc2-n2cccc2)CC1	-1%	1%	-5%	-9%
CN(c1ccccc1)S(=O)(=O)c1cccc(NC(=O)c2ccc(=O)[nH]c2)c1	-1%	-3%	5%	nt
O=C(Nc1nc2cc3c(cc2s1)OCCO3)c1ccc(N2C(=O)CCC2=O)cc1	-1%	1%	10%	14µM*
COc1ccc(/C=C/c2nc3cc(-c4ccccc4)ccc3o2)cc1O	13µM*	0%	-2%[46.1 µM]	-25%
CCc1cccc(C)c1NC(=O)CN1C(=O)c2c(c3ccccc3n2C)C1c1ccc(OC)cc1 (centres undefined)	25µM*	nt	nt	nt
Cc1ccc(C)c(NC(=S)c2ccc3ccccc3n2)c1	1%	-1%	7%[46.1 µM]	10%
O=C(CSc1nc2ccccc2[nH]1)c1ccc2c(c1)OCO2	-2%	nt	0%	?
Cc1ccc(NC(=O)CN2C(=O)CC(c3ccc(C)c(C)c3)=Nc3ccccc32)cc1	-1%	nt	nt	nt
Cn1cc(/C=N/NC(=O)COc2ccccc2[N+](=O)[O-])c2ccccc21	0%	8%	7%[46.1 µM]	35µM*
O=C(NCCc1ccccc1)c1cc(S(=O)(=O)N2CCCCC2)c[nH]1	-3%	nt	nt	nt
COc1ccc(OC)c(NC(=O)C(C)Oc2ccc(Br)cc2)c1 (centres undefined)	nt	-2%	-5%	-1%
CC1(C)NC(=O)N(CC(O)CNC23CC4CC(CC(C4)C2)C3)C1=O (centres undefined)	28µM*	3%	-4%	15%
Nc1ccc(S(=O)(=O)Nc2nc3ccccc3o2)cc1	-2%	9%	nt	50µM*
CC(NC(=O)NC1CCCCC1)C(c1cccs1)N1CCN(c2ccccc2)CC1 (centres undefined)	0%	10µM*	-2%	12%
CCCn1c(=O)[nH]c(=O)c2c1nc(-c1ccc(C#N)cc1)n2CCOC	nt	-4%	5%	-1%
O=c1cc(N2CCc3ccccc32)[nH]c(=O)n1-c1ccccc1Cl	nt	-4%	2%	2%
CCOc1ccccc1NC(=O)c1cc2c(=O)[nH]c3ccccc3c2s1	-12%	nt	nt	nt
COc1ccc(Oc2coc3c(CN(C)C)c(O)ccc3c2=O)cc1	28µM*	-2%	2%	9%
CCc1ccc(CNCc2c(C(=O)O)c(C)n(Cc3c(F)cccc3Cl)c2C)cc1	-1%	nt	nt	nt
CCN(C(=O)CSc1nc2cc(S(=O)(=O)N(CC)CC)ccc2o1)C1CCS(=O)(=O)C1 (centres undefined)	0%	3%	5%	18µM*
CCCn1c(=O)[nH]c(=O)c2c1nc(-c1ccc(OC(F)F)cc1)n2CCN1CCOCC1	-8%	-3%	13%	0%
O=C(c1ccccc1)N1CCn2c(nc3ccccc32)C1	9%	-4%	-2%	11%
SMILES	ClpP mod	uPA generation	TCR activator	Sfp inh
CCNc1ncc2nc(-c3ccc(OC)cc3)c(=O)n(-c3ccc(OC)cc3)c2n1	nt	nt	nt	12%
CCNC(=O)c1ccc(NC(=O)CC2SC(N3CCCC3)=NC2=O)cc1 (centres undefined)	-3%	28%	-8%	nt
C#CCNC(=O)C[C@@H]1C[C@@]2(C(=O)OCC)CCCC=C2N(Cc2ccc3c(c2)OCO3)C1=O	0%	nt	nt	nt
Cc1cc(Cl)ccc1-n1c(-c2cccnc2)n[nH]c1=S	-5%	0%	-7%	18µM*
O=C(O)C(=O)/C(=C\c1ccccc1)c1ccc2ccccc2n1	?	3%	-1%	-1%
CCN(CC)C(=O)C1CCN(c2ncnc3c2cnn3-c2ccc(C)cc2C)CC1	0%	0%	-2%	56µM*
COCCOC(=O)C1=C(C)NC2=C(C(=O)CC(C)(C)C2)C1c1cccnc1 (centres undefined)	28µM*	5%	0%	15%
COc1ccc(-c2nc3ccc(C)cn3c2NCc2ccccc2)cc1SC1CCCCC1	3%	3.2µM*	-3%	nt
